Jurkat NFkB inh – inhibitors of induced NF-kB luciferase reporter, primary screen, TCR NF-kB activation inhibitor project, cell-based, luminescence, uHTS; hit rate 0.53% among 330,000; Jurkat, PMA/ionomycin-induced NF-kB luciferase reporter; AID 435003, 2010; inhibition, % at 4 µM; in the data active = inhibition above about 50%
KLF5 inhibitor – KLF5 expression inhibitors, primary screen, DLD-1 cells, luminescence; DLD-1 KLF5 promoter-luciferase reporter; inhibition, % at 5 µM; hit rate 0.23% among 290,000; AID 1700, 2009;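 active = inhibition above a per-plate limit of that plate's mean compound inhibition plus 3 SD, cut at about 60% in these data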;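 note: 0% = DMSO wells and 100% = LY294002 at 200 µM; higher means less KLF5 promoter-driven luciferase light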
Gli-Sufu antag – Gli-Sufu pathway antagonists, primary screen, luciferase luminescence, Sufu-KO-LIGHT cells, uHTS; hit rate 0.74% among 340,000; Sufu-KO-LIGHT fibroblasts, Gli luciferase reporter luminescence; AID 588413, 2011; inhibition, % at 5 µM;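 active = inhibition above about 55%, limit read from the data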;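 note: 0% = DMSO-treated cells and 100% = wells with medium but no cells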
697 NFkB inh – inhibitors of PMA/ionomycin-induced NF-kB reporter, 697 cells, primary screen, B-cell NF-kB inhibitor project, cell-based, luminescence, uHTS; 697 B-cell NF-kB luciferase reporter, 16 h; inhibition, % at 4 µM; hit rate 0.33% among 330,000; AID 435022, 2010; in the data active = inhibition above about 35%
aSyn 5UTR inh – MLPCN primary screen, SNCA 5' untranslated region; AID 1813, 2009; hit rate 0.82% among 300,000; alpha-synuclein 5'UTR reporter, inhibitor activity; inhibition, % (tested at 7.5 µM); in the data active = inhibition above about 60%;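 note: H4 neuroglioblastoma cells stably carrying SNCA 5'UTR luciferase fusion; 0% = DMSO wells and 100% = positive control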
Mdm2 MdmX PPI – inhibitors of human Mdm2-MdmX association, primary screen, cell-based, luminescence, split luciferase, SaOS-2, uHTS; Protein Mdm4 (Homo sapiens) + E3 ubiquitin-protein ligase Mdm2 (Homo sapiens), …; hit rate 3% among 330,000; inhibition, % at 8 µM; SaOS-2 split-luciferase Mdm2/MdmX complementation;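 active = inhibition of at least 50% at 8 µM in the primary screen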
Target sequence (O15151 whole entry, looked up): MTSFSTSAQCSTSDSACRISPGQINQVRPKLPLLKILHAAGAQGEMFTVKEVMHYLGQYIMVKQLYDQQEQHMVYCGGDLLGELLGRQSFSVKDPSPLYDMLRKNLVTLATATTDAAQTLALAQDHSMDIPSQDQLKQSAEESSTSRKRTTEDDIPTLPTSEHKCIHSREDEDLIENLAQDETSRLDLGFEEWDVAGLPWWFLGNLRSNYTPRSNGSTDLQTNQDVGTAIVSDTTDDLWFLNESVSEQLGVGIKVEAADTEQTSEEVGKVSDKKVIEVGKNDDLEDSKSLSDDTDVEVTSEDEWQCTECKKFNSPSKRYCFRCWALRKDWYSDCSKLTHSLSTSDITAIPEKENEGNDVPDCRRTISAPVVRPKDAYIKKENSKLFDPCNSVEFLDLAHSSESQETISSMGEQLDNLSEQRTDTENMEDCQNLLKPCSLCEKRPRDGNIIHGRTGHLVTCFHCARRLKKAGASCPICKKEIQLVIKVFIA
Target sequence (Q00987 whole entry, looked up): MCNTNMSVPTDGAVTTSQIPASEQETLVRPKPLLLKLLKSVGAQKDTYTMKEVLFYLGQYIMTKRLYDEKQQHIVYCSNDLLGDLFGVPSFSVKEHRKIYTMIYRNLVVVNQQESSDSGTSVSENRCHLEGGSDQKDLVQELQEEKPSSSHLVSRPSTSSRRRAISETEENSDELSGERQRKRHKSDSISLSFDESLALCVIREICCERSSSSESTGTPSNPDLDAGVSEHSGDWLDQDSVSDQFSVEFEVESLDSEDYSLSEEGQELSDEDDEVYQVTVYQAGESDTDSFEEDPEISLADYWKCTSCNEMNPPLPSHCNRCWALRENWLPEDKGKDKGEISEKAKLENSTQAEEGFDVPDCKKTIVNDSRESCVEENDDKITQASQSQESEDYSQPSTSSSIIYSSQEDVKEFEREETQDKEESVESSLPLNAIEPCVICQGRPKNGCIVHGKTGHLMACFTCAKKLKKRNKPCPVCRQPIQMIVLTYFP
Jurkat NFkB conf – PMA/ionomycin-induced NF-kB reporter inhibitors, Jurkat retest, confirmation, T-cell NF-kB inhibitor project, cell-based, luminescence, single concentration; inhibition, % at 4 µM; shares compounds with Jurkat NFkB inh; hit rate 27% among 2,700; Jurkat NF-kB luciferase, 16 h;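 active = inhibition reaching about 45% at 4 µM in either replicate, limit read from the data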;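 note: plate controls were PMA/ionomycin stimulated DMSO wells for no effect and unstimulated DMSO wells for full effect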
* = called active by the depositor; / = no result shown. A selection: hits, their analogues and other compounds. The true share with any hit is near 4.1%.

SMILES	Jurkat NFkB inh	KLF5 inhibitor	Gli-Sufu antag	697 NFkB inh	aSyn 5UTR inh	Mdm2 MdmX PPI	Jurkat NFkB conf
O=C(Nc1nc2c(s1)CCCC2)c1ccc2ncsc2c1	-182.8	-45.5	-71.6	-223.6	-36.1	-213.2	-86.2
CCOCCCNC(=O)c1cc2c(=O)n3cccc(C)c3nc2n1C	58.0*	/	0.1	-11.8	-13.4	44.1	44.0
Cc1ccc(C)c(N2C(=O)C3C4C=CC(CC4)C3C2=O)c1 (stereo not given)	-8.2	-1.7	2.0	-7.4	12.5	-4.8	/
O=C(COc1ccc(C(=O)NCCc2ccccc2)cc1)Nc1ccccc1	3.5	1.1	-16.7	24.8	-8.3	-20.8	/
COc1cc(C(=O)N2CCN(c3cc(Cl)ccc3Cl)CC2)cc(OC)c1OC	60.0*	49.4	24.2	-81.6	88.9*	49.8	49.8*
N#Cc1cn(N2CCCCC2)c(=O)[nH]c1=O	13.2	-18.6	6.7	-4.0	-15.1	-30.3	/
O=C(Nc1ccc(NC(=O)C23CC4CC(CC(C4)C2)C3)cn1)c1ccco1	-151.1	-57.7	-122.3	-101.0	-144.1	-57.9	-65.8
COc1ccc(C2=NOC(C(=O)NCc3cccs3)C2)cc1OC (stereo not given)	50.2*	40.6	-2.7	-98.8	59.7	44.7	43.8
COc1ccc(C(=O)CN2C(=O)c3ccccc3S2(=O)=O)cc1Br	-7.3	-13.7	20.1	15.2	55.5	23.1	/
O=C(c1cc(-c2cccc(O)c2)on1)N1CCCCC1	-159.7	-123.8	-2.7	-184.5	-26.7	-142.6	-87.9
Cc1ccsc1/C=N/Nc1cccc(C(=O)O)c1	55.9*	11.1	-235.6	8.8	105.0*	-40.5	6.8
CCn1c(SCC(=O)Nc2ccc(F)cc2)nnc1C1CC1	-10.2	-18.1	-18.8	-7.3	-19.8	8.1	/
CCNc1nc(OC)nc(SCC(=O)Nc2ccccc2)n1	22.8	-8.2	7.4	-15.9	-30.2	23.7	/
COc1ccc(S(=O)(=O)Nc2cccc3c2O[C@H](CN(C)C(=O)Nc2ccc(C(F)(F)F)cc2)[C@@H](C)CN([C@H](C)CO)C3=O)cc1	11.9	/	-2.8	14.4	/	19.4	/
CC1CCc2nc3sc4c(c3c(N)c2C1)CCCC4 (stereo not given)	-77.9	-86.0	-43.6	-97.7	-132.1	-79.1	/
Cc1ccc2c(c1)N(C(=O)CSc1nncn1C)C(C)(C)c1ssc(=S)c1-2	53.2*	12.2	5.7	-0.6	-1.9	2.8	-30.6
COc1cc(SC)ccc1C(=O)Nc1ccc(C)cc1C	-152.7	-137.5	-84.3	-112.2	-54.4	-242.8	-86.7
CCNC(=S)N1CCC(Cc2ccccc2)CC1	0.6	-34.6	26.6	1.1	-12.4	19.9	/
CC(=O)Nc1ccc(NC(=O)C(C)Oc2ccccc2F)cc1 (stereo not given)	8.6	-30.3	-3.5	-19.7	1.4	-0.7	/
Cc1ccc(NC(=O)CN(C)C(=O)COc2cccc3cccnc23)cc1	14.4	-6.7	20.5	8.9	-4.6	20.2	/
Cc1nc2ccccc2c(-c2ccccc2)c1CC(=O)O	16.9	8.0	-4.0	11.4	1.9	-2.4	/
CCCN(CC(=O)Nc1ccccc1C)C(=O)Cc1coc2cc(C)ccc12	16.5	-23.9	7.5	9.7	13.5	20.5	/
COC(=O)/C=C/c1ccccc1S(=O)(=O)N(Cc1ccccc1)Cc1ccco1	55.9*	/	8.9	-90.1	89.4*	37.0	7.2
Cc1c(F)cccc1NS(=O)(=O)c1ccc2c(c1)c(=O)n(C)c(=O)n2C	-15.1	-25.1	5.8	12.1	27.3	19.8	/
Nc1c(-c2cccc(Cl)c2)cnc2c(-c3ccccc3)cnn12	-143.1	-190.2	-60.6	-211.3	-243.3	-50.0	/
O=C(N/N=C/c1cccc(O)c1)c1cc(-c2ccc3c(c2)OCO3)n[nH]1	-1.4	-33.8	-7.0	-34.4	2.8	14.7	/
COc1ccc(N2CCN(C3CCCN(C(=O)C4=C(C)OCCO4)C3)CC2)cc1 (stereo not given)	13.9	-27.9	2.3	3.3	15.2	18.2	/
COC(=O)Cc1ccc2sc(-c3ccccc3)nc2c1	-156.4	-124.9	-77.3	-93.3	-207.6	-238.6	-98.8

Screens deposited in PubChem BioAssay by several laboratories.
